The list is not random: actives were taken first. Their share in the collection is about 2.9%.
D3 antag: antagonists of human D3 dopamine receptor; max response, negative = inhibition, %; D3R cells, DiscoveRx beta-arrestin luminescence, antagonist mode; active compounds read low; 360,000 tested, 2.5% active; P35462; AID 652054; in the data active = max response below about -50%; inconclusive = no clear call, values can overlap the other calls; also: % is scaled to controls: 0 for no effect and ±100 for the full control effect
Target sequence (P35462 whole entry, looked up): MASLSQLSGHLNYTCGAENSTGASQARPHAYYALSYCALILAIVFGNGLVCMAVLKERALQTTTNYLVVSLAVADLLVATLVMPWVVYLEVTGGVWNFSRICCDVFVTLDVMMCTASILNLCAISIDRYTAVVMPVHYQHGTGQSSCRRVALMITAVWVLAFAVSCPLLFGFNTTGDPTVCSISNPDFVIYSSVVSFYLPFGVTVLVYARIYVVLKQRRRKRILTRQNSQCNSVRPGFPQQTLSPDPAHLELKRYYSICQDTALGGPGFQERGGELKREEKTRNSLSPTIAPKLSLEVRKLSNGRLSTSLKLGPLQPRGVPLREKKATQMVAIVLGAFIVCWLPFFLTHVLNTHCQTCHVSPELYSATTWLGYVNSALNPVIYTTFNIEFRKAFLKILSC
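Cells plated overnight at 1500 cells/well, then exposed to library compounds with dopamine controls for 90 minutes at 37 degrees C. DiscoveRx reagent added for 30–60 minutes at room temperature; luminescence read, quantitative HTS format.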
DRD3 agonist: agonists of human D3 dopamine receptor; 410,000 tested, 0.58% active; AID 652048; D3R DiscoveRx beta-arrestin cells, luminescence, 90 min; P35462; max activation, %; in the data active = max activation above about 30%; also: 0% is about no effect
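Agonist-mode cell screen: cells plated at 1500/well and incubated overnight at 37 °C, then exposed to library compounds for 90 min at 37 °C. Detection reagent was added for 30–60 min at room temperature, and luminescence was read.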
a7 integrin act: activates integrin-mediated alleviation for muscular dystrophy | Potency, µM (highest dose often 38.3 µM), for inactives: top-dose activation, hits mostly activators | alpha7betagal myoblasts, beta-gal FDG fluorescence, 48 h | 350,000 tested, 0.064% active; active = well fitted activation curve with a large enough effect; inconclusive = small, poorly fitted or top-dose-only effect; inactive = no such curve, though single readings can be large or run the other way;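 also: potency is read from the fitted curve at half-maximal effect; 100% = response of the positive control SU9516; nearly all actives have a fitted effect of over 60% in size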
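alpha7betagal+/- myoblasts (passage 13, 250/well) treated 48 h at 37C with compounds at 1:260 dilution of DMSO stock. Lysed, then beta-galactosidase activity read as FDG fluorescence (ex 480/em 540) after 30 min, with pre-read for autofluorescence.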
* = called active by the depositor.

What do the screens show for `O=[N+]([O-])c1cc2oc3c(c2c(C=NCc2ccccc2)c1O)CCCC3`?
D3 antag: -85*; DRD3 agonist: 13; a7 integrin act: 21%

How did CCCNC(=O)c1ccc2c(=O)c(O)c(-c3ccc(C)cc3)[nH]c2c1 do in these assays?
D3 antag: -9; DRD3 agonist: 15; a7 integrin act: -17%

Results for O=C(CCNC(=O)Cn1ccc2ccccc2c1=O)NCCCN1CCN(c2ccc(F)cc2)CC1 ?
D3 antag: inconclusive; DRD3 agonist: -16; a7 integrin act: 26%

How did COc1ccc(OCC(=O)Nc2cc(OC)ccc2N2CCCCC2)cc1 do in these assays?
D3 antag: 25; DRD3 agonist: 36*; a7 integrin act: 0%

Results for COc1ccc(NS(=O)(=O)c2ccc(NC(=O)c3ccccc3)cc2)nn1 ?
D3 antag: -18; DRD3 agonist: -9; a7 integrin act: 2%

Results for O=C(C1CCCN(Cc2ccncc2)C1)N1CCc2ccccc2C1 (stereo not given) ?
D3 antag: -72*; DRD3 agonist: -7; a7 integrin act: 3%

What do the screens show for `Cn1c(Cn2c(C(F)(F)F)nc3ccccc32)nc2ccccc21`?
D3 antag: 39; DRD3 agonist: -5; a7 integrin act: -27%

What do the screens show for `O=C(COc1ccc(Cl)cc1)NCCCNC(=O)c1cnccn1`?
D3 antag: 9; DRD3 agonist: 3; a7 integrin act: 0%

Results for O=C(O)c1cccc(NC(=S)NC(=O)c2ccc(-c3ccccc3)cc2)c1 ?
D3 antag: 13; DRD3 agonist: 7; a7 integrin act: 14%

Results for Cc1cc(C)c(S(=O)(=O)N2CCC(C(N)=O)CC2)cc1C ?
D3 antag: 14; DRD3 agonist: 1; a7 integrin act: -7%

How did CCN(CC)CCOc1ccc(Br)cc1 do in these assays?
D3 antag: -119*; DRD3 agonist: -31; a7 integrin act: -16%

What do the screens show for `COc1ccc(/C=N\NC(=O)c2ccc(F)cc2)cc1COc1ccccc1C(N)=O`?
D3 antag: -16; DRD3 agonist: 0; a7 integrin act: 18%

Results for CCOC(=O)CC(NC(=O)CCc1c(C)nc2c(-c3ccccc3)c(C)nn2c1C)c1ccc(OC(C)C)cc1 (stereo not given) ?
DRD3 agonist: 36*

Results for COCCNC(=O)C1CCCN(C(=O)c2ccc3ccccc3n2)CC1 (stereo not given) ?
D3 antag: 0; DRD3 agonist: 54*

What do the screens show for `CCCCN(CCCC)S(=O)(=O)c1ccc(C(=O)Nc2nnc(COC)o2)cc1`?
D3 antag: -93*; DRD3 agonist: -1; a7 integrin act: -5%

How did CCN(CC)CCCNC(=O)C1c2ccccc2Oc2ccccc21 do in these assays?
D3 antag: -7; DRD3 agonist: -8; a7 integrin act: -1%

Results for COc1ccc(Nc2n[nH]c(N)c2C(N)=O)cc1 ?
D3 antag: -22; DRD3 agonist: -9; a7 integrin act: 1%

How did Cc1ccc(OCC(=O)OC2CCCN(C)C2)cc1 (stereo not given) do in these assays?
D3 antag: -4; DRD3 agonist: 1; a7 integrin act: inconclusive

Results for CCOC(=O)c1sc(NC(=S)NC(=O)C2CCCC2)cc1C ?
D3 antag: 7; DRD3 agonist: 9; a7 integrin act: -27%

Results for COc1cc(NS(=O)(=O)c2ccc(NC(=O)COc3cccc(C)c3)cc2)nc(OC)n1 ?
D3 antag: 6; DRD3 agonist: -3; a7 integrin act: -3%

Results for CCOC(=O)Cc1ccc(NC(=O)Nc2ccccc2OCc2cc(=O)n3ccccc3n2)cc1 ?
DRD3 agonist: -16

How did COc1ccc(CC(O)CC2c3c(cc4c(c3OC)OCO4)CCN2C)cc1 (stereo not given) do in these assays?
D3 antag: -69*; DRD3 agonist: -20; a7 integrin act: 0%

How did CCN(CC)CCCOc1ccc(C)cc1Br do in these assays?
D3 antag: -75*; DRD3 agonist: 1; a7 integrin act: -25%

How did CC1(C(=O)NS(=O)(=O)c2ccc(C#N)cc2)CCN1C(=O)C1(c2ccccc2)CCCC1 (stereo not given) do in these assays?
D3 antag: 16; DRD3 agonist: 1

Results for COC(=O)c1ccc(-c2noc(CN(Cc3nccn3C)C(C)C)n2)cc1 ?
D3 antag: -6; DRD3 agonist: -7; a7 integrin act: -23%

What do the screens show for `CCOC(=O)N1CCN(C(=O)CSCC(=O)Nc2nc(-c3ccc(-c4ccccc4)cc3)cs2)CC1`?
D3 antag: 137; DRD3 agonist: 56*; a7 integrin act: -65%

What do the screens show for `COc1ccc(NC(=O)Cn2c(=O)n(Cc3ccc4c(c3)OCO4)c(=O)c3ccc(C(=O)NC4CCCCC4)cc32)cc1`?
DRD3 agonist: 3

What do the screens show for `O=C(COC(=O)Cc1ccccc1F)Nc1cccc(S(=O)(=O)NC2=NCCCCC2)c1`?
D3 antag: 5; DRD3 agonist: 9; a7 integrin act: inconclusive

What do the screens show for `CCOc1cc(/C=N/N=C2/NC(=O)C(CC(=O)O)S2)ccc1OCc1ccc(Cl)cc1` (stereo not given)?
D3 antag: 1; DRD3 agonist: -7; a7 integrin act: 7%

Results for CCOC(=O)C(C)Sc1ccc2nnc(CCNS(=O)(=O)c3ccc(C)cc3)n2n1 (stereo not given) ?
D3 antag: 0; DRD3 agonist: -2; a7 integrin act: 22%

How did CCCCN1CCC(COC(=O)c2cc(Cl)c(N)c3c2OCCO3)CC1 do in these assays?
D3 antag: -108*; DRD3 agonist: -98

Results for CN(Cc1ccccc1)CC(O)COc1ccc(CNCCc2cccnc2)cc1 (stereo not given) ?
D3 antag: -7; DRD3 agonist: -10; a7 integrin act: -53%

What do the screens show for `CCCNC(=O)COc1ncnc2sc(C)c(C)c12`?
D3 antag: 2; DRD3 agonist: 1; a7 integrin act: -10%

Results for O=c1c2ccccc2cnn1Cc1n[nH]c(=S)n1-c1cc(Cl)cc(Cl)c1 ?
D3 antag: -57*; DRD3 agonist: -7; a7 integrin act: 8%

Results for NC(=O)[C@H](Cc1cc2ccccc2s1)NC(=O)[C@@H]1CC2(CC(c3cccc(NC(=O)[C@@H]4CCC(=O)N4)c3)=NO2)CN1C(=O)/C=C/Sc1ccccc1 (stereo not given in full) ?
D3 antag: 2; DRD3 agonist: -11; a7 integrin act: 16%

What do the screens show for `COc1ccccc1C1CCN(Cc2ccccc2)CC1`?
D3 antag: -116*; DRD3 agonist: -24; a7 integrin act: -11%

Results for Cc1ccc(NC(=O)CN(C)C(=O)COc2cc(F)ccc2[N+](=O)[O-])cc1 ?
D3 antag: -53*; DRD3 agonist: -17; a7 integrin act: -8%

How did CCS(=O)(=O)N1Cc2ccccc2CC1C(=O)Nc1nc(C)cs1 (stereo not given) do in these assays?
D3 antag: 4; DRD3 agonist: 1; a7 integrin act: 1%

Results for COC(CC(=O)NNC(=S)Nc1ccc(Cl)cc1)OC ?
D3 antag: 4; DRD3 agonist: -4; a7 integrin act: -23%

Results for CN(C)Cc1c(O)ccc2c3c(c(=O)oc12)CCCCC3 ?
D3 antag: 16; DRD3 agonist: 5; a7 integrin act: 3%

How did CC(C)(C)OC(=O)NCCc1nnc(SCc2ccccc2Cl)o1 do in these assays?
D3 antag: -12; DRD3 agonist: -2; a7 integrin act: -7%

How did COc1cc(OC)c(N2CC(C(=O)Nc3cccc(C(=O)NC4CC4)c3)CC2=O)cc1Cl (stereo not given) do in these assays?
D3 antag: 4; DRD3 agonist: -5; a7 integrin act: 21%

Screens: PubChem, National Center for Advancing Translational Sciences (NCATS)
